# Test results: the supplement of paper PMC9694430
# Structures can show the parent of a compound that is named as a salt.
# Legend:
# Experiment in all cases: thermal shift delta Tm vs DMSO control; higher = stronger stabilization (binding)
# Conditions in all cases: 12.5 µM; protein concentration 2 µM
# LOC_OS01G57100-cb003 = test system: LOC_OS01G57100-cb003
# In short: (§1)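 The melting temperature shift given here is a triplicate mean, measured against protein that received only DMSO. Melting temperatures came from Boltzmann fits of differential scanning fluorimetry data on E. coli-expressed, purified rice kinase domain constructs. Each 19.5 μl well contained 2 μM kinase, 100 mM potassium phosphate pH 7.5, 150 mM NaCl, 10% glycerol, 5 × SYPRO Orange and compound in DMSO. Plates were scanned from 25°C to 95°C at 0.05°C/s.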
# LOC_OS01G60330-cb001 = test system: LOC_OS01G60330-cb001
# In short: as §1
# LOC_OS01G60700-cb002 = test system: LOC_OS01G60700-cb002
# In short: as §1
# LOC_OS01G63280-cb003 = test system: LOC_OS01G63280-cb003
# In short: as §1
# LOC_OS01G67340-cb003 = test system: LOC_OS01G67340-cb003
# In short: as §1
# LOC_OS01G70970-cb002 = test system: LOC_OS01G70970-cb002
# In short: as §1
# LOC_OS02G07810-cb001 = test system: LOC_OS02G07810-cb001
# In short: as §1
# LOC_OS02G08530-cb003 = test system: LOC_OS02G08530-cb003
# In short: as §1
# LOC_OS02G14120-cb001 = test system: LOC_OS02G14120-cb001
# In short: as §1
# LOC_OS02G17970-cb001 = test system: LOC_OS02G17970-cb001
# In short: as §1
# LOC_OS02G45750-cb003 = test system: LOC_OS02G45750-cb003
# In short: as §1
# LOC_OS02G54510-cb004 = test system: LOC_OS02G54510-cb004
# In short: as §1
# LOC_OS03G04050-cb001 = test system: LOC_OS03G04050-cb001
# In short: as §1
# LOC_OS03G12390-cb001 = test system: LOC_OS03G12390-cb001
# In short: as §1
# LOC_OS03G27990-cb004 = test system: LOC_OS03G27990-cb004
# In short: as §1
# LOC_OS03G50450-cb001 = test system: LOC_OS03G50450-cb001
# In short: as §1
# LOC_OS03G50810-cb003 = test system: LOC_OS03G50810-cb003
# In short: as §1
# LOC_OS04G35114-cb001 = test system: LOC_OS04G35114-cb001
# In short: as §1
# LOC_OS04G38480-cb003 = test system: T1, LOC_OS04G38480-cb003
# T1 sequence (whole entry): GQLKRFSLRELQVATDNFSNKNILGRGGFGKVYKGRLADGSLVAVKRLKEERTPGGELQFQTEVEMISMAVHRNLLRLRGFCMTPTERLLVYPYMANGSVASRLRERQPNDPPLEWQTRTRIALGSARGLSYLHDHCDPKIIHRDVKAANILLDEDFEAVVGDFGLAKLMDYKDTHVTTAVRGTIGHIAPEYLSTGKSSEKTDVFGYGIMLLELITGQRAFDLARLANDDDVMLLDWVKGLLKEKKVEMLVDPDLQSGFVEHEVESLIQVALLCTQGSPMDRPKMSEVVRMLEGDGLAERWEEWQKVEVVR
# In short: as §1
# LOC_OS04G41100-cb001 = test system: T2, LOC_OS04G41100-cb001
# T2 sequence (whole entry): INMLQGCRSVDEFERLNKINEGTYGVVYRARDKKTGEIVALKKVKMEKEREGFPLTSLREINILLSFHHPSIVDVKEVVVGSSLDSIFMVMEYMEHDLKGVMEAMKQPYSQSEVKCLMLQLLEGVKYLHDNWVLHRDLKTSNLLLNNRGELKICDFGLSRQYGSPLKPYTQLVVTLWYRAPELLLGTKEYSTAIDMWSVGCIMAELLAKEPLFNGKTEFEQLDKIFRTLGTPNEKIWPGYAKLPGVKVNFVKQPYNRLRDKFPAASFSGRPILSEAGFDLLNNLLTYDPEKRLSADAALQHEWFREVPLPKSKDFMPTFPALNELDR
# In short: as §1
SMILES,thermal shift delta Tm (LOC_OS01G57100-cb003) [°C],thermal shift delta Tm (LOC_OS01G60330-cb001) [°C],thermal shift delta Tm (LOC_OS01G60700-cb002) [°C],thermal shift delta Tm (LOC_OS01G63280-cb003) [°C],thermal shift delta Tm (LOC_OS01G67340-cb003) [°C],thermal shift delta Tm (LOC_OS01G70970-cb002) [°C],thermal shift delta Tm (LOC_OS02G07810-cb001) [°C],thermal shift delta Tm (LOC_OS02G08530-cb003) [°C],thermal shift delta Tm (LOC_OS02G14120-cb001) [°C],thermal shift delta Tm (LOC_OS02G17970-cb001) [°C],thermal shift delta Tm (LOC_OS02G45750-cb003) [°C],thermal shift delta Tm (LOC_OS02G54510-cb004) [°C],thermal shift delta Tm (LOC_OS03G04050-cb001) [°C],thermal shift delta Tm (LOC_OS03G12390-cb001) [°C],thermal shift delta Tm (LOC_OS03G27990-cb004) [°C],thermal shift delta Tm (LOC_OS03G50450-cb001) [°C],thermal shift delta Tm (LOC_OS03G50810-cb003) [°C],thermal shift delta Tm (LOC_OS04G35114-cb001) [°C],thermal shift delta Tm (LOC_OS04G38480-cb003) [°C],thermal shift delta Tm (LOC_OS04G41100-cb001) [°C]
COc1cc2c3cc1Oc1c(OC)c(OC)cc4c1[C@@H](Cc1ccc(O)c(c1)Oc1ccc(cc1)C[C@@H]3N(C)CC2)N(C)CC4 [Berbamine (dihydrochloride)],1.3,-0.73,1.22,-0.06,0.28,0.03,-0.23,1.1,0.03,-0.21,0,-0.14,0.28,-0.42,-0.08,0.16,-0.29,0.22,0.37,0.23
C[C@@H](Oc1ccc2[nH]nc(/C=C/c3cnn(CCO)c3)c2c1)c1c(Cl)cncc1Cl,2.21,7.79,0.64,7.65,12.6,12.2,0.37,5.56,15,-0.09,13.1,7.93,0.05,10.5,9.48,6.65,6.58,12.3,5.56,1.48
CN(C)C/C=C/C(=O)Nc1ccc(C(=O)Nc2cccc(Nc3ncc(Cl)c(-c4c[nH]c5ccccc45)n3)c2)cc1,4.58,12.2,2.21,1.68,4.17,11.9,1.36,5.36,10.1,1.88,6.63,2.87,0.82,10.8,4.72,5.94,5.98,1.96,4.69,1.76
N#Cc1c(Oc2ccc(F)c(NC(=O)Cc3cccc(C(F)(F)F)c3)c2)ccc2nc(NC(=O)C3CC3)sc12,2.29,1.23,1.86,0.73,0.52,0.34,0.79,0.98,0.68,0.88,1.08,0.54,0.5,0.15,0.31,0.4,0.5,0.45,1.92,0.42
CCNC(=O)Nc1ccc(-c2nc(N3CCOC[C@@H]3C)c3c(n2)C(C)(C)S(=O)(=O)C3)cc1,2.26,0.52,-0.02,0.04,0.5,0.57,-0.58,0.6,1.4,-0.21,0.42,0.08,0.36,0.06,0.16,0.41,0.16,0.29,1.39,0.2
C=CC(=O)N1CC[C@@H](Oc2nc(Nc3ccc(N4CCC(N5CCN(C)CC5)CC4)cc3)c(C(N)=O)nc2CC)C1 [Naquotinib(ASP8273)],0.96,9.41,0.02,0.22,1.05,5.67,-0.78,4.36,8.5,0.57,0,3.07,0.21,9.13,5.37,4.82,5.96,8.09,3.19,0.5
CCOc1ccn(-c2ccc(F)cc2)c(=O)c1C(=O)Nc1ccc(Oc2ccnc(N)c2Cl)c(F)c1,1.62,0.89,0.32,6.59,0.42,0.37,1.56,1.41,4.74,1.32,1.27,0.13,0.16,0.96,0.05,0.3,0.47,1.17,1.53,2.01
Cc1nc(Nc2n[nH]c3c2CN(C(=O)N[C@H](CN(C)C)c2ccccc2)C3(C)C)c2sccc2n1,0.61,-0.15,1.34,0.55,0.06,0.38,0.99,2.37,0.4,0.96,0.94,0.82,0.62,3.19,0.55,0.78,1.44,3.07,0.43,0.63
CN1CCN(S(=O)(=O)c2ccc(-c3cnc(N)c(C(=O)Nc4cccnc4)n3)cc2)CC1,1.13,1.53,1.31,0.13,0.5,1.05,0.28,1.13,2.21,-0.31,3.58,0.11,0.29,1.18,0.73,0.63,0.87,2.43,1.65,0.85
CCc1cnn2c(NCc3ccc[n+]([O-])c3)cc(N3CCCC[C@H]3CCO)nc12,1.62,1.64,0.78,0.34,-0.24,0.27,1.17,0.89,0.57,0.96,0.58,0.19,0.27,1.31,0.33,0.63,0.67,0.57,0.56,0.68
CN(C)C/C=C/C(=O)Nc1cc2c(Nc3ccc(F)c(Cl)c3)ncnc2cc1O[C@H]1CCOC1 [Afatinib (BIBW2992) Dimaleate],0.18,1.16,1.57,1,0.71,-0.12,0.8,1.12,2.75,1.68,1.42,0.08,0.35,2.3,1.68,0.41,1.38,5.35,2.08,0.45
